Data reported in ChEMBL document CHEMBL3988442, “University of Dundee, Small-Polar-MMV Screening Library” (2021).
The campaign covered roughly 48,000 compounds. About 13,000 (27%) showed an effect of 50% or more. The list shows a part of the results.

The compounds below were run on Wolbachia pipientis (assay: Anti-Wolbachia Cell-Based Screen). Conditions: 5 µM.
Assay type: functional
Set-up: scale not given: in the data most compounds retested in dose-response had high values

Structure (SMILES) | Percent Effect [%]
Cc1nnc([C@@H]2C[C@H]3CN(C(=O)C4CC4)C[C@H]3O2)[nH]1 | -12.1
Cn1cnnc1S(=O)(=O)C1CCN(C(=O)c2cccs2)CC1 | -12.26
c1coc(CN2CC[C@@H]3O[C@@H](COCC4CCOCC4)CC[C@@H]32)c1 | 95.89
C=C(C)COc1cccc(CN(C)C(C)c2ccncn2)c1 (configuration not stated) | 2.778
O=C1C(N2CCN(c3ccc(O)cc3)CC2)CCN1C1CCOCC1 (configuration not stated) | -11.86
CCC(C)(NCc1nc(C)c(C)o1)c1nccs1 (configuration not stated) | -14.02
Cc1cc(NC(=O)Cc2ccccc2O)c[nH]c1=O | 7.885
Cc1nc[nH]c1CN1CCOC(c2ccc(Cl)c(Cl)c2)C1 (configuration not stated) | 1.288
CCn1ncnc1CN1CCC(CNC(=O)c2ccccc2C#N)C1 (configuration not stated) | 115.7
CCNC(=O)Cc1ccc(-c2cccc3c2CCNC3)cc1 | 110.7
CC(C)(C)C(=O)N1CCC2(CNS(=O)(=O)c3cnccc3O2)C1 (configuration not stated) | 153.5
CCC(C)N(Cc1ccncc1)Cc1ccccc1Cn1cccn1 (configuration not stated) | 4.156
CC(=O)N1CCC(NC(=O)N2CCCC2c2ccsc2)CC1 (configuration not stated) | -39.95
O=C(NCCNc1ncccn1)c1ccc(OCc2ccccc2)nc1 | -6.041
CNC(=O)C1CCN(C(=O)NCc2ccc(C)n2C)CC1 | -3.399
CC(Oc1cc(Cl)cc(Cl)c1)C(=O)NCCC(=O)N(C)C (configuration not stated) | 99.28
NC(=O)C1CCN(C(=O)c2cccc(OCc3cscn3)c2)CC1 | -9.747
CNC(=O)[C@@H](C1CCCCC1)N1CCC[C@H]1C(=O)NCCN1CCCC1.Cl.Cl | 1.393
O=C(NCCN1CCCC(CO)C1)c1ccc2sccc2c1 (configuration not stated) | 0.9044
Cc1cccc(N2CCN(CCC(=O)NCc3ccc(C)s3)CC2)c1 | 3.46
Cc1ncnc2c1CCN(S(=O)(=O)C1CC1)CC2 | 105
Cc1cccn2c(CNC(C)CCn3cccn3)cnc12 (configuration not stated) | -12.69
Cc1ccc(C(=O)NCC2CCN(Cc3ccccc3C#N)C2)cn1 (configuration not stated) | -20.5

Structure (SMILES) | Percent Effect [%]
COCC1CCN(Cc2cc(O)c3c(C)ccc(C)c3n2)CC1 | 5.678
c1ncn(CC2CN(Cc3csc(C4CCCC4)n3)CCO2)n1 (configuration not stated) | -2.779
Cc1noc(C(C)C)c1C(=O)NCc1ccc(N(C)C)c(F)c1 | 78.48
Cc1nc(Cn2cnc3c(c(Br)nn3C)c2=O)cs1 | -1.874
CN(Cc1ccco1)Cc1cncc2c1CCN(S(C)(=O)=O)C2.Cl.Cl | 114
COc1cccc(CCC(=O)N2CCCCC2Cn2cccn2)c1 (configuration not stated) | -6.08
Cc1ccc(CN2C(=O)CC[C@]23CC[C@@H](NCC2CCOC2)CC3)cc1.O=C(O)C(F)(F)F (some centres not stated) | -23.04
COCCN1CCCC(O)(CN2CCCN(c3ncccn3)CC2)C1=O (configuration not stated) | -4.112
CN(Cc1cn2c(n1)CN(C(=O)c1cccn1C)CC2)Cc1ccco1 | 10.07
CCN1C[C@H]2C3(CCN(S(=O)(=O)CC)CC3)CC[C@@]2(C(=O)N(C)C)C1.O=C(O)C(F)(F)F | -7.289
COCC1CN(C(=O)Cc2ccccn2)Cc2ncn(C)c21 (configuration not stated) | -6.541
CC(C)c1nn(C)c(N(C)C)c1CNCC(O)c1ccccc1F (configuration not stated) | -5.015
COc1ccc(Oc2cncc(C3CCCN3C(C)=O)n2)cc1 (configuration not stated) | -16.34
O=C(Nc1ccc(-c2ccccc2)cn1)C1CCCN1C(=O)C1CC1 (configuration not stated) | -4.535
CCCn1ncc(C(=O)N2CCN(C3CCCC3)CC2)c1C | 4.008
NCC1Cc2cc(-c3nccc(N4CCC(O)CC4)n3)cc(Cl)c2O1 (configuration not stated) | -10.94
COc1nc(C)c(C(=O)N(C)Cc2nc(-c3ccccn3)no2)s1 | 6.707
CN1CCC2(C=C(C(=O)N(C)C)c3ccccc32)CC1 | 111.1
Cc1nn(C)c(N(C)C)c1CNC(C)COc1ccccc1F (configuration not stated) | 101.5
Cc1cccc(NC(=O)c2ccc(OCc3nnnn3C)cc2)n1 | 107.3
CNC(=O)CN1CCOCC2(CCCN(CCc3ccccc3)C2)C1.O=C(O)C(F)(F)F.O=C(O)C(F)(F)F (configuration not stated) | 95.77
CCn1ccnc1CN(C)c1nc(-c2ccc(Cl)cc2)nc2c1CNC2 | -33.82
CC(C)CNC(=O)N1CCC2(CC1)OC(C(N)=O)Cn1ccnc12.O=C(O)C(F)(F)F (configuration not stated) | 99.99

Structure (SMILES) | Percent Effect [%]
CCN1CCCC1CN(Cc1ccon1)CC1CCN(CCOC)CC1 (configuration not stated) | 1.475
Cc1cc(C)n(C2CCN(C(=O)CN3C(=O)CSc4ccccc43)C2)n1 (configuration not stated) | -2.821
O=C(c1ccccn1)N1CCC2(CNS(=O)(=O)c3cnccc3O2)C1 (configuration not stated) | 119.5
Fc1ccc(CN2CC[C@H]3O[C@@H](COCc4cccnc4)CC[C@H]32)cc1.O=C(O)C(F)(F)F.O=C(O)C(F)(F)F | 0.3958
Cc1ccc(NC(=O)Cc2cnc3n(C)c(=O)[nH]c(=O)n23)cc1 | 128
Cc1nc(C)n(CC2CN(CCCOc3ccccc3C)CCO2)n1 (configuration not stated) | -2.427
CCCC(Nc1nc(COCC)nc2c1CCNCC2)c1nccn1C (configuration not stated) | 3.628
Cc1ccc(Oc2c(F)cccc2OC[C@@H](N)CC(C)C)cc1 | 105.2
CCO[C@@H]1CN(Cc2scnc2C)[C@@H]2CCCO[C@@H]21.O=C(O)C(F)(F)F.O=C(O)C(F)(F)F | -1.893
Cn1cc(CN2CC[C@H]3C[C@H](c4nc(C5CC5)cs4)O[C@@H]3C2)cn1 | 15.37
Cc1csc(N2CCCN(C(=O)c3cnns3)CC2)n1 | 3.916
Cc1nc(C)n(CC2CCCN(c3ncnc4c3CCC4)C2)n1 (configuration not stated) | -12.81
COCCn1ccc(NCc2sccc2C)n1 | -10.57
CN1CCCN(C(=O)c2cc3c(s2)CCN3C(=O)C2CC2)CC1 | 2.998
N#Cc1ccccc1OCCN1CCCC(c2noc(C3CC3)n2)C1 (configuration not stated) | 29.76
Cn1cc(C(=O)CC2CCCN2C(=O)c2coc3ccccc23)cn1 (configuration not stated) | 99.8
CCN(C(=O)CN1CCC(c2n[nH]c(C3CC3)n2)CC1)C1CC1 | 20.34
O=C(NCc1nc2cc(F)ccc2[nH]1)c1ccc[nH]1 | 85.11
O=S1(=O)COCCN1Cc1cccc(Cl)c1 | -18.09
Cc1ccsc1CN1CCCC(CNC(=O)c2ccc(N)nc2)C1 (configuration not stated) | 1.774
CN(C)S(=O)(=O)N1C[C@@H]2COC[C@]2(COc2ccccn2)C1.O=C(O)C(F)(F)F | 82.39
CN(C)c1nccc(N(C)C2CCCCC2)n1 | -7.043
O=C1CCCN1CCc1noc(-c2ccsc2)n1 | 1.002

Structure (SMILES) | Percent Effect [%]
N#Cc1ccc(NC(=O)N2CCCCC2CN2CCCC2=O)cc1 (configuration not stated) | -0.03317
CC(NCc1ccncc1)c1cc2c(cc1Br)OCCO2 (configuration not stated) | -11.71
CN1CCCN(C[C@H]2C[C@H](CO)CN(Cc3cccnc3N)C2)CC1 | -5.741
CN1CCN(c2nc(-c3cnn(C)c3)cs2)CC1 | 4.898
COc1ccc(CCC2CCCN(C(=O)CCc3cc(O)no3)C2)cc1 (configuration not stated) | 6.592
CC(C)N[C@@H]1CO[C@H](CNC(=O)Nc2ccccc2)[C@H]1O | -15.53
COC(=O)NCCC(=O)NCC1(c2cccc(Cl)c2)CC1 | 6.503
Cc1nccn1CCCn1cncc1-c1ccc2c(c1)CCCN2C.Cl | 98.66
Cc1cnc(CN(C)C2CCN(CCc3cnn(C)c3)C2)o1 (configuration not stated) | -1.466
CCN1CCN(CC(O)c2cc(Cl)ccc2Cl)CC1 (configuration not stated) | -3.784
CCNc1ncc(C(=O)NCc2csc(-c3cnccn3)n2)cn1 | -2.125
COCCN(C)C[C@@H]1CN(C(=O)c2cccc(Cl)c2)C[C@@H]1CO | 153.3
Cc1ccc(CN2C[C@H](N(C)Cc3cncnc3)[C@H]3OCCC[C@H]32)o1 | -12.1
CCn1cc(CNc2ccc(Br)c(OC)c2)cn1 | 3.911
O=C(C1CCOCC1)N1CCc2ncnc(-c3ccccc3)c2CC1 | -2.988
Cc1ccc(N2CCO[C@H]3CN(Cc4cc(C)on4)CC[C@H]3C2=O)cn1.O=C(O)C(F)(F)F.O=C(O)C(F)(F)F | -4.354
NC(=O)C1CCCN1Cc1nccn1CC(F)(F)F (configuration not stated) | -2.704
Cc1nc(CN2CCCC(c3nccs3)C2)cs1 (configuration not stated) | 114.8
CCCC(=O)N(C)C(c1cccc(F)c1)c1ccccn1 (configuration not stated) | 104.7
CC(C)NC(=O)C1CN(C(=O)N2CCCC2)CC12CCOCC2 (configuration not stated) | -8.761
Cc1nc(C)n(C2CCCN(C(=O)c3ccc4c(c3)COC4)C2)n1 (configuration not stated) | -5.905
O=C(c1cccnc1SC/C=C/c1ccccc1)N1CC[C@H](O)C1 | 8.97
Cc1nc(CN2CCCC(N(C)Cc3cnc(C)s3)C2)no1 (configuration not stated) | 2.952
